Source: PubChem (National Center for Advancing Translational Sciences (NCATS))
Most compounds without a hit are left out; they make up all but 21% or so of the library.
Pf growth 48h: P. falciparum growth inhibition at 48 hours (one generation). 310,000 compounds, 5.9% hits. P. falciparum luciferase growth in erythrocytes, 48 h. Potency, µM (doses to about 28.7 µM), for the others: at the top dose activity change, negative = inhibition, hits mostly inhibitors. AID 504832; also: potency is read from the fitted curve at half-maximal effect; % is scaled to controls: 0 for no effect and ±100 for the full control effect
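Compounds are pin-transferred into medium, infected erythrocytes (2% hematocrit, 0.1% parasitemia final) are added, and plates sit one parasite generation at 37 C in 5% CO2. Detection reagent is then added and luminescence measured.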
CHX counter: counter-screen for Shiga toxin inhibitors: cycloheximide protein synthesis inhibition; max response, %; AID 2314; 300,000 compounds, 12% hits; cell reporter, cycloheximide protein synthesis inhibition counterscreen; in the data active = max response mostly above about 13%, no sharp cut-off; inactive = mostly below about 14%; also: read at 38.3 µM for the half of the compounds with a filed dose; 0% is about no effect
Shiga toxin inh: inhibitors of Shiga toxin in Vero cells | Vero cells, Shiga toxin protein synthesis inhibition reporter | inhibition, % at 38.7 µM | 290,000 compounds, 9.2% hits; in the data active = inhibition mostly above about 28%, no sharp cut-off; inactive = mostly below about 43%; also: 0% is about no effect
HCV inhibitor: inhibitors of hepatitis C virus infection | Huh7.5.1 HCVcc-Cre infection, luciferase reporter, 44 h | Potency, µM (doses to about 41.8 µM), for inactives: at the highest dose activity change, negative = inhibition, actives largely listed as inhibitors | 340,000 compounds, 3.4% hits; also: potency is read from the fitted curve at half-maximal effect; % is scaled to controls: 0 for no effect and ±100 for the full control effect
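Reporter virus HCVcc-Cre (~0.5 moi) infects cells exposed to compound; seeding density 1,000 cells/well with 4 h settling beforehand. Luminescence, 15 sec read, taken 44 h post-infection following a 15 min RT substrate incubation.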
HCMV inh: human cytomegalovirus inhibition. 410,000 compounds, 4.5% hits. AID 1259415. HFF cells, HCMV-luciferase reporter, 72 h; active compounds read low. activity change, negative = inhibition, % at 57.5 µM; in the data active = activity change below about -60%; inconclusive = no clear call, values can overlap the other calls; inactive = above about -39%; also: % is scaled to controls: 0 for no effect and ±100 for the full control effect
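Compounds were evaluated in HFFs infected with an HCMV luciferase reporter virus (MOI 1 PFU/cell). Luciferase in lysates collected 72 h post infection served as the replication measure.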
Pf growth 96h: P. falciparum growth inhibition at 96 hours | Potency, µM (doses to about 28.7 µM), without a hit: top-dose activity change, negative = inhibition, hits mostly inhibitors | AID 504834 | P. falciparum luciferase reporter growth, 96 h | 320,000 compounds, 6.9% hits; also: potency is read from the fitted curve at half-maximal effect; % is scaled to controls: 0 for no effect and ±100 for the full control effect
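Parasite growth measured via integrated firefly luciferase reporter in P. falciparum. Infected erythrocytes at 2% hematocrit, 0.05% parasitemia final were treated 96 hours at 37 C under 5% CO2, and luminescence was read.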
* hit, by the source's call; ? = inconclusive; . = no result shown; [ ] = remark or other dose. Unless noted, calls follow the shape of the dose curve; as a rule, active = well fitted inhibition curve with a large enough effect; inconclusive = small, poorly fitted or top-dose-only effect, or another doubt; inactive = no such curve, though single readings can be large or run the other way.

SMILES	Pf growth 48h	CHX counter	Shiga toxin inh	HCV inhibitor	HCMV inh	Pf growth 96h
Cc1ccc2ncnc(Oc3ncccc3NC(=O)C(C)(C)C)c2c1	?	-2	6	11%	-23	15%
CC1(CCc2ccccc2)NC(=O)N(CC(=O)O)C1=O (configuration not stated)	12%	-4	-7	11%	-1	60%
Cc1ccsc1CN(C)C(=O)CN1C(=O)NC(c2ccccc2)(c2ccccc2)C1=O	13µM*	.	.	14%	?	9.3µM*
C#CCNC(=O)C1=C[C@H](c2ccccc2)C[C@H](OCCCCO)O1	?	12	10	5%	7	?
Cc1cc(C)c(S(=O)(=O)N2CCN(C(=O)c3cc4ccccc4oc3=O)CC2)c(C)c1	?	.	.	?	-102*	?
Oc1nc(Nc2cccc(Cl)c2)sc1/C=C1\C=Nc2ccccc21	-11%	-2	-5	-23%	-20	?
CCCCN1C(=O)c2cccc3cc(O)cc(c23)C1=O	.	.	.	1%	48	.
CC(=O)c1ccccc1N(C(=O)c1ccco1)C(C(=O)NC1CCCC1)c1ccc(C)cc1 (configuration not stated)	-9%	-1	-7	3%	?	?
O=[N+]([O-])c1cccc(-c2cc3ccccc3[nH]2)c1	30%	27*	23	?	32	64%
O=C1CCCC/C1=N\Nc1ccc(OCc2ccccc2)cc1	0%	21*	56*	-11%	-12	23%
O=[N+]([O-])c1ccccc1-c1cc(-c2ccccc2O)n[nH]1	209%	75*	69*	0%	10	100%
Cc1ccc(C(=O)OCC(=O)Nc2ccc3c(c2)OCO3)o1	102%	21	24	16%	-8	82%
CCC(=O)N1CCN(c2nc3ccc(Br)cc3s2)CC1	79%	36*	59*	-8%	-10	43%
CC(=O)N(C)c1ccc(N=Nc2c(C)[nH]n(C(N)=S)c2=O)cc1	-3%	39*	49*	12%	82	43%
CCCN(CC(=O)Nc1ccccc1OC)C(=O)CSc1ccc(Br)cc1C	?	.	.	10µM*	3	-29%
CCOc1cc(CNCCSc2nnnn2C)cc(Br)c1OCc1ccccc1	?	2	-3	2.8µM*	41	.
CN1CCCC1CCNS(=O)(=O)c1ccc(Br)cc1 (configuration not stated)	?	-4	-6	10µM*	-16	?
Cc1cc(NC(=O)CSc2nnc(COc3ccccc3)n2Cc2ccco2)no1	-16%	-3	-5	11%	11	8.3µM*
COc1ccc(CCNC(=O)C(C)n2c(=O)cc(C(F)(F)F)c3c(C)nn(C)c32)cc1OC (configuration not stated)	.	.	.	.	-11	.
COc1ccc(C(=O)N/C(=C\c2cn(C)c3ccccc23)C(=O)N2CCN(C)CC2)cc1	?	1	11	26%	31	42%
CCOc1ccc(CCNC(=O)CN2C(=O)COc3ccc(S(=O)(=O)N4CCCC4)cc32)cc1	.	.	.	.	-13	.
O=C(Cc1ccc2c(c1)OCO2)NN=Cc1ccc([N+](=O)[O-])o1	.	.	.	10µM*	-39	.
Clc1cccc(CN2CCCCCC2)c1	1%	-2	2	7%	29	35%
COc1ccccc1NC(=O)c1cc2c(cc1Cl)N1CCCCCC1=NS2(=O)=O	.	.	.	-20%	68	.
CN1CCN(C(=O)/C(=C/c2cn(S(=O)(=O)N(C)C)c3ccccc23)NC(=O)c2ccccc2F)CC1	?	-2	-1	-21%	14	?
SMILES	Pf growth 48h	CHX counter	Shiga toxin inh	HCV inhibitor	HCMV inh	Pf growth 96h
CN(C)c1ccc(C(=O)c2ccccc2C(=O)O)cc1[N+](=O)[O-]	-11%	-2	4	15%	39	47%[5.75 µM]
CCCC[C@H]1CCCO[C@@](C(=O)NCc2cc(C)n(C)n2)(C(F)(F)F)C1	.	10	-4	.	.	.
O=C(COc1ccccc1F)NCc1ccc(-n2cccc2)cc1	19%	3	23	-1%	13	?
Cc1ccc([N+](=O)[O-])c(C(=O)N/N=C/c2cccs2)c1	?	22*	48	5%	-29	?
Cc1cc(C)c(-c2csc(Cc3nc(-c4cc5ccccc5oc4=O)cs3)n2)cc1C	?	7	-8	?	-65*	?
CCc1nnc(SCC(=O)Nc2ccc3c(c2)OCO3)n1CC	15%	9	12	15%	.	?
O=C(Nc1cccc(Br)c1)c1ccc2c(c1)SC1=NS(=O)(=O)CCN12	12µM*	.	.	?	?	12µM*
C=CCSc1nsc(NC(=O)Nc2ccc(F)cc2)n1	?	43*	101*	22µM*	-103*	-43%
CS/C(N)=N/C(=S)Nc1cccc(Cl)c1	71%	36*	94*	2%	17	0%
O=CC(=O)c1ccccc1	37%	.	.	1%	10	60%
CCOC(=O)Cc1csc(NC(=O)c2ccc(Cl)nc2)n1	?	-2	-7	-11%	-14	0%
CNc1nc2cccnc2s1	29%	8	27	4%	-23	31%
CCOc1ccc(N(C)Cc2cc(=O)oc3ccc(OCC)cc23)cc1	-29%	4	-12	?	-29	13%
Cc1ccc2nc(NC(=O)CN3CCN(c4ccccn4)CC3)sc2c1	31%	-3	16	?	-23	53%
COc1ccc(C2CC(c3ccc(Br)cc3)=NN2C(=O)CSC2=NCCS2)cc1 (configuration not stated)	?	-3	-3	?	-32	4.7µM*
COc1ccc(NC(=O)C(=S)NC2CCCCC2)cc1	117%	47*	118*	-10%	7	18%
O=C(COc1cccc(-n2cnnn2)c1)Nc1ccc([N+](=O)[O-])cc1	-19%	0	-4	0%	-9	?
O=C(O)c1sc2cccc(Cl)c2c1Cl	?	16*	50	14%	1	1.3µM*
Cc1nc2ccc(C(=O)NCCCN3CCCC3=O)cn2c1N(C)C(=O)CCc1ccccc1	.	.	.	.	4	.
